Source: PubChem BioAssay
A number with no mark means an inactive call. No rule for the calls is given here.

These molecules were tested against Pantothenate synthetase (Mycobacterium tuberculosis (strain ATCC 25618 / H37Rv)) (UniProt P9WIL5) (assay: Recombinant Mtb pantothenate synthetase (PanC) inhibitors, coupled enzyme, confirmatory (AID 375;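 also: 0% = full reaction with vehicle and 100% = no enzyme background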)). Conditions: coupled enzyme assay; at 10 µM, active compounds read high.
Chain of Pantothenate synthetase (Mycobacterium tuberculosis (strain ATCC 25618 / H37Rv)) (P9WIL5 whole entry, looked up): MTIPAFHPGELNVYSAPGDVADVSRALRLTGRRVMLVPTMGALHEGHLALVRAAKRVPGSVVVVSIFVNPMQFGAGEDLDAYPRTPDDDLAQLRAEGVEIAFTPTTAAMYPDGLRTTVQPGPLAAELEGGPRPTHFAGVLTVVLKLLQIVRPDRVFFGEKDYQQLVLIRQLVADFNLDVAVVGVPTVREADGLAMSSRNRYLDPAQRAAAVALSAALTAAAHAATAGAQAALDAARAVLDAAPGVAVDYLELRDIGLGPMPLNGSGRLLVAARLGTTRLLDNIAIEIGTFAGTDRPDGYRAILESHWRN

SMILES | inhibition [%]
CCOC(=O)c1cccc(NC(=O)CCn2nnc3ccccc32)c1 | 0
COc1ccc(NC(=O)CN(c2cc(C)cc(C)c2)S(=O)(=O)c2c(C)noc2C)cc1OC | 0
Cc1cc(C)n2c(SCC(=O)Nc3cc(C)on3)nnc2n1 | 17
COc1ccc(-n2ncc3c(N4CCN(c5cccc(C)c5C)CC4)ncnc32)cc1 | 0
CCCCn1nnnc1SCC(=O)N1CCN(C(=O)c2ccco2)CC1 | 0
COc1ccc(-c2coc3c(CN4CCCCC4)c(O)c(CN4CCCCC4)c(O)c3c2=O)cc1 | 0
CCOC(=O)C1CCN(c2c(NC3CCCCCCC3)c(=O)c2=O)CC1 | 3
O=C(C1CCN(C2CC(=O)N(c3ccc(F)cc3)C2=O)CC1)N1CCOCC1 (stereo not given) | 0
COC(=O)c1ccc(C2C(C#N)=C(N)Oc3cc(C)n(C)c(=O)c32)cc1 (stereo not given) | 0
COc1ccc(OC)c(-c2nnc(SCC(=O)NC3CCCCC3)o2)c1 | 0
CC1=C(C)C(=O)C(CCCCC#CCCCC#CCO)=C(C)C1=O | 6
COc1cc(OC)c(NC(=O)c2ccco2)cc1Cl | 0
O=C(CCc1ccccc1)Nc1ccncc1 | 0
CC(C)(C)NCC(O)c1cc(O)cc(O)c1 (stereo not given) | 0
O=C(CSc1nc2ccccc2o1)N1CCN(c2ccc(Cl)cc2)CC1 | 0
CCCC(C)C(=O)Nc1ccc(C(N)=O)cc1 (stereo not given) | 3
CCOC(=O)c1ccccc1NC(=O)c1c(O)c2ccccc2n(CC)c1=O | 0
COc1ccc2c(CC(=O)Nc3nnc(C4CC4)s3)coc2c1 | 0
COc1ccc(NC(=O)CSc2nnc(Cc3cccn3C)n2-c2ccc(F)cc2)cc1 | 0
Cc1c(Cl)cccc1N1C(=O)c2ccccc2C1=O | 0

SMILES | inhibition [%]
Nn1c(SCc2csc(-c3ccccc3)n2)nnc1-c1cccs1 | 0
COCCN(Cc1cc2cccc(C)c2[nH]c1=O)C(=O)c1ccccc1 | 0
CCC(C)NC(=O)C1(C)CCC(=O)N1Cc1ccccc1OC (stereo not given) | 10
Cc1ccc(C(=O)CSc2n[nH]c(-c3ccco3)n2)cc1C | 1
CCOC(=O)CCCOC(=O)c1ccc(S(=O)(=O)N(C)C)cc1 | 0
CCOC(=O)c1oc2cc(OCC(N)=O)ccc2c(=O)c1-c1ccc(OC)c(OC)c1 | 3
O=C(CS(=O)(=O)Cc1ccccc1)N1CCc2ccccc2C1 | 1
Nn1c(SCC(=O)Nc2ccc(S(=O)(=O)N3CCCC3)cc2)nnc1C(F)(F)F | 0
CCC1(c2ccccc2)C(=O)NCNC1=O | 7
Cc1ccc(C)c(C(=O)NC2CC(C)(C)NC(C)(C)C2)c1 | 0
O=C(Nc1cccc(F)c1)c1ccc2c(c1)OCO2 | 2
COc1cc(C(=O)N2CCN(C(=O)CC(C)C)CC2)cc(OC)c1OC | 0
CCN1CCN(c2nc3c(c(=O)n(C)c(=O)n3C)n2Cc2cccc3ccccc23)CC1 | 0
CCCOc1ccc(-c2nnn(CC(=O)Nc3cccc(C(=O)OC)c3)n2)cc1 | 7
Brc1ccc(C2=Nn3c(nnc3-c3ccncc3)SC2)cc1 | 0
CCc1ccc(N(CC(=O)NC2CCCC2)S(=O)(=O)c2c(C)noc2C)cc1 | 1
COc1cccc(C2C(C#N)=C(N)OC3=C2C(=O)CCC3)c1OC(=O)c1ccco1 (stereo not given) | 13
Cc1ccccc1-c1nc(CN2CCC(C(=O)NCCCN3CCOCC3)CC2)c(C)o1 | 5
COc1ccc(-c2ccc(-c3nnn(CC(C)=O)n3)cc2)cc1 | 2
CSCCC(NS(=O)(=O)c1ccc2c(c1)oc(=O)n2C)C(=O)NC1CCCCC1 (stereo not given) | 0
